TDP1 inh: TDP1 (human) enzyme inhibition; Q9NUW8; recombinant TDP1, AlphaScreen DNA substrate cleavage; Potency, µM (titrated, usually from 130 µM), inactives show top-dose activity change, negative = inhibition, hits mostly inhibitors; 350,000 tested, 0.28% active; AID 485290; also: potency is read from the fitted curve at half-maximal effect; nearly all actives have a fitted effect of over 40% in size
Target sequence (Q9NUW8 whole entry, looked up): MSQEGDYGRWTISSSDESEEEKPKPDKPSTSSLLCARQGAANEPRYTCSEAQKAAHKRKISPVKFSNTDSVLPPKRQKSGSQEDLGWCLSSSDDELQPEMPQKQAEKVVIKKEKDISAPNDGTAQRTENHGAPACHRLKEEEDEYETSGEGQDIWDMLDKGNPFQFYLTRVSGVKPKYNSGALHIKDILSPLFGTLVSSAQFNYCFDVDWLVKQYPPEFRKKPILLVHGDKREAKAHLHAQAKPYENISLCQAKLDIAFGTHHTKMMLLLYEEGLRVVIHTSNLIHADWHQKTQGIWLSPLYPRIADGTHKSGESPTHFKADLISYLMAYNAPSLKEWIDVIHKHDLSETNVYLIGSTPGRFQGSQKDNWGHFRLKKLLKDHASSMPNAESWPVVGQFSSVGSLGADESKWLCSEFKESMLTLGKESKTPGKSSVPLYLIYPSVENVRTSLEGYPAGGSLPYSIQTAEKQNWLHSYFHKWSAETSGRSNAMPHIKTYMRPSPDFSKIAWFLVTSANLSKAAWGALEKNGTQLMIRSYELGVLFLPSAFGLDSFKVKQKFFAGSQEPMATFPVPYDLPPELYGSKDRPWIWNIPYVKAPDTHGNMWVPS
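Steps: enzyme plus compound, 15 min RT; add biotin/phosphotyrosine-FITC oligonucleotide (15 nM final), react 5 min; add donor/acceptor beads (10 ug/ml final), 10 min; read AlphaScreen. Tdp1 at 1 nM final.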
ELG1 repair inh: inhibitors of ELG1-dependent DNA repair in HEK293T cells; HEK293T ELG1-luciferase reporter, luminescence, 16 h; DNA damage induced by 5-fluorouridine; Potency, µM (highest dose often 46.1 µM), inactives show at the top dose activity change, negative = inhibition, most hits filed as inhibitors; 330,000 tested, 2.3% active; AID 504467; also: potency is read from the fitted curve at half-maximal effect; nearly all actives have a fitted effect of over 55% in size
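Luminescence from the luciferase reporter, measured 30 min after ONE-Glo reagent at room temperature, was the read-out. Beforehand, 2,000 cells per well were exposed for 16 hr at 37 °C to 5-fluorouridine together with compound or vehicle.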
Giardia kill: kills Giardia lamblia; Giardia lamblia trophozoite viability; activity change, % at 7.66 µM, hits read low; 340,000 tested, 0.15% active; AID 540267; in the data active = activity change below about -80%; inconclusive = between about -30% and that limit;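 also: parasites exposed to compound for two days anaerobically before the ATP read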
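Giardia lamblia trophozoites (100 cells/well) were incubated with compounds for 48 h at 37 deg C under anaerobic conditions. Viability was read as ATP content by one-step luminescence after 15-30 min at room temperature.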
TDP1 cell noCPT: qHTS for Inhibitors of human tyrosyl-DNA phosphodiesterase 1 (TDP1): qHTS in cells in absence of CPT; DT40 Tdp1-/- hTDP1 cells, no CPT, ATP luminescence, 48 h; Potency, µM (doses to about 46.2 µM), for inactives: top-dose activity change, negative = growth inhibition, hits mostly inhibitors; 420,000 tested, 15% active; AID 686978, 2013; also: potency is read from the fitted curve at half-maximal effect; nearly all actives have a fitted effect of over 55% in size
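Cells were dispensed at 400 per well, compounds added by pin tool, plates incubated ≥48 hr at 37 °C, then CellTiter-Glo added for 30 min at room temperature before luminescence reading. Line: DT40 Tdp1-/- complemented with hTDP1; camptothecin omitted.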
IL1B secr inh: inflammasome signaling inhibition, IL-1 beta readout | THP-1 LPS/ATP IL-1B secretion, AlphaLISA, 16 h; hits give low values | activity change, % at 57.5 µM | 360,000 tested, 4.7% active | AID 743279; in the data active = activity change below about -50%; inconclusive = mostly about -30% to -49%
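THP-1 cells pretreated 1 hr with compounds (up to 57.5 uM final), then stimulated with LPS (250 ng/mL final) plus ATP (1.25 mM final); secreted IL-1B measured by AlphaLISA after 16 hr, decreased signal indicating inhibition.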
TDP1 cell CPT: growth inhibition of DT40 Tdp1-/-;hTDP1 cells with camptothecin (screen for TDP1 inhibitors); chicken DT40 Tdp1-/-;hTDP1 cells + 20 nM CPT, ATP luminescence, 48 h; Potency, µM (titrated, usually from 46.2 µM), without a hit: at the top dose activity change, negative = growth inhibition, most hits filed as inhibitors; 420,000 tested, 12% active; AID 686979; also: potency is read from the fitted curve at half-maximal effect; nearly all actives have a fitted effect of over 55% in size
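Cell growth measured by CellTiter-Glo luminescence after a minimum 48 h, 37 C compound exposure with 20 nM CPT in Tdp1-knockout DT40 cells stably expressing hTDP1, seeded 400/well; qHTS titration format.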
The depositor's hits bear a star; ? = inconclusive; . = no result shown; [ ] = another dose, or the depositor's remark. Compounds with a hit are over-represented: about 19% of the library has one in this group of screens. Unless noted, calls follow the shape of the dose curve; as a rule, active = well fitted curve in the direction sought with a large enough effect; inconclusive = small, poorly fitted or top-dose-only effect, or another doubt; inactive = no such curve, though single readings can be large; an effect the other way counts as inactive or inconclusive. % is scaled to controls: 0 for no effect and ±100 for the full control effect.

SMILES | TDP1 inh | ELG1 repair inh | Giardia kill | TDP1 cell noCPT | IL1B secr inh | TDP1 cell CPT
COc1ccc(OC)c(NC(=O)C2(C)CCN2C(=O)Cc2ccc(Cl)cc2Cl)c1 (centres undefined) | . | . | . | 18.4µM* | -1.4 | 20.6µM*
O=C(OCc1nnc(-c2ccccc2)o1)c1cc(S(=O)(=O)N2CCOCC2)c(Cl)cc1Cl | -4.8% | 0.0% | -4.4 | 7.31µM* | -101.2* | 20.6µM*
Cc1c(C(=O)Nc2cnccn2)oc2ccccc12 | 6.9% | ? | 3.8 | ? | 32.2 | 11.6µM*
Cc1noc(NS(=O)(=O)c2ccc(NC(=O)c3nn(-c4ccccc4)ccc3=O)cc2)c1C | 5.3% | 21.9% | 4.7 | 18.2% | 7.6 | -0.3%
Cc1ccc(N(CC(=O)NCCc2ccc(Cl)cc2)S(=O)(=O)c2c(C)noc2C)cc1 | 0.8% | -1.3% | 17.6 | 14.6µM* | -2.3 | 23.1µM*
CCOC(=O)c1sc(Nc2ccc(C)cc2C)nc1C | 6.8% | 0.5% | 10.8 | 15.8µM* | -17.1 | ?
COCCN(Cc1nc2ccccc2c(=O)[nH]1)C(=O)c1cccc(S(=O)(=O)N2CCCC2)c1 | 1.6% | -10.0% | -6.3 | -4.3% | 30.9 | ?
O=C(CCc1ccccc1)NC(NC(=S)Nc1ccc(Cl)cc1)C(Cl)(Cl)Cl (centres undefined) | 3.4% | 0.0% | -0.7 | 4.61µM* | -3.9 | 8.2µM*
CCc1nc2c(OCc3ccc(C(F)(F)F)cc3)cccn2c1N(C)C(=O)c1ccc(C)cc1 | . | . | . | 23.1µM* | -76.0* | 23.1µM*
COc1ccc(CNC(=O)C2(C)Cc3c(-c4cccc(NC(C)=O)c4)ccnc3O2)cc1OC (centres undefined) | . | . | . | 18.4µM* | 31.2 | ?
Cc1sc2ncn(CC(=O)N3CCN(c4ccc(Cl)cc4)CC3)c(=O)c2c1S(=O)(=O)N1CCN(c2ncccn2)CC1 | 5.9% | . | . | ? | . | 11.6µM*
CCN(CC(=O)Nc1ccc(NC(C)=O)cc1)C(=O)/C=C/c1c(C)nn(-c2ccc(F)cc2)c1Cl | 5.8% | 5.8µM* | 7.4 | ? | 10.2 | ?
CCCCCn1c(CN2CCN(Cc3ccccc3)CC2)nc2c1c(=O)n(C)c(=O)n2C | 5.0% | 20.6µM* | -11.6 | 14.6µM* | 0.4 | 14.6µM*
COc1ccc(C(C)=O)cc1COc1ccccc1[N+](=O)[O-] | 0.0% | 6.8% | -4.0 | -1.3% | -8.2 | -11.8%
CCOc1cc(C(=O)N2CCC3(CC2)NCCc2[nH]cnc23)cc(OCC)c1OCC | 2.0% | -6.9% | -22.1 | 6.9% | -3.9 | -1.0%
CCOc1cccc(-c2csc(C3COc4ccccc4O3)n2)c1 (centres undefined) | 4.2% | ? | -1.2 | 0.0% | 5.6 | -26.3%
COc1cccc(/C=N/NC(=O)COc2cccc3cccnc23)c1O | -5.0% | ? | -7.4 | 4.11µM* | 120.4 | 7.31µM*
CC(=O)Nc1cccc(-c2ccnc3c2CC(C)(C(=O)Nc2ccc(F)c(Cl)c2)O3)c1 (centres undefined) | . | . | . | ? | 0.0 | ?
CC(=O)N1CCN(c2ccnc3cc(Cl)ccc23)CC1 | 0.6% | ? | -21.0 | -27.5% | -18.9 | -13.2%
OC(CN1CCN(c2ccccc2F)CC1)c1ccc(F)cc1 (centres undefined) | . | 15.2% | 0.0 | -28.9% | 10.4 | -42.2%
CCCCN1CCN=C1Nc1ccccc1 | . | 28.8% | -11.5 | 0.6% | 13.8 | -15.0%
CCOc1ccc(C2Nc3c(C)cccc3-c3cc(C)nn32)cc1 (centres undefined) | 0.0% | . | . | ? | . | 20.6µM*
COc1cccc(Cc2nc3cccnc3n2C2CCN(C(=O)c3n[nH]c4c3CCCC4)CC2)c1 | . | . | . | -18.2% | . | 3.5%[9.04 µM]

Screens: PubChem, National Center for Advancing Translational Sciences (NCATS)
